Assay results from PubChem BioAssay.
Calls of active or inactive are those of the source. Unless noted, how the calls were made is not given here.

Tests used:
[1] = test system: Wnt5a (protein binding on small-molecule microarray); experiment: small molecules binding Wnt5a protein – biophysical, small-molecule microarray, 635/667 nm fluorescence, primary screen (AID 1142); conditions: 635 nm fluorescence, higher = more signal;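 further: fluorescence read at 667 nm with signal to noise per printed feature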
[2] = ATP-based viability of Huh7 replicon cells – cell-based, CellTiter-Glo luminescence, basal, 48 h, cytotoxicity control for HCV replication inhibitor project, primary screen (AID 1143); conditions: higher = more signal, called active from +8 up or from −8 down;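 further: Huh7 hepatoma cells carrying a hepatitis C replication reporter with no stimulus; test concentration not given here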
[3] = Pseudomonas biofilm growth suppression – PAO1 strain, BacTiter-Glo luminescence, LB-PBS, primary screen (AID 1144); conditions: P. aeruginosa PAO1 biofilm, 12 h, higher = more signal
[4] = basal CRE-LacZ reporter activity in PC12 – cell-based, unstimulated, primary screen (AID 1145); conditions: no forskolin, luminescence, 4.5 h, higher = more signal, called active from +8 up or from −8 down
[5] = forskolin-driven CRE-LacZ activity in PC12 – cell-based, CRE-LacZ reporter, forskolin-stimulated, primary screen (AID 1146); conditions: luminescence, 4.5 h, higher = more signal, called active from +8 up or from −8 down;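 further: PC12 cells with 6xCRE LacZ reporter stimulated by forskolin 10 µM; beta-galactosidase reporter signal reflecting CREB driven transcription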
[6] = target: Streptavidin (Streptomyces avidinii) (UniProt P22629); experiment: compounds binding control protein streptavidin – biophysical, small-molecule microarray, 635/667 nm fluorescence, artefact control for SMM compound annotation, primary screen (AID 1147); conditions: higher = more signal;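 further: signal reflects streptavidin binding to arrayed compounds as a control protein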
[7] = probe aInhba binding on compound microarray – biochemical, small-molecule microarray, 635/667 nm fluorescence, primary screen (AID 1148); conditions: higher = more signal;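 further: score merges 667nm spot fluorescence with signal-to-noise for antibody binding to printed compounds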
[8] = target: Torsin-1A (Homo sapiens) (UniProt O14656); experiment: TOR1A wild-type binding on microarray – cell lysate, small-molecule microarray, lysate, 635/667 nm, primary screen (AID 1149); conditions: COS7 hTOR1A-WT lysate, 635 nm fluorescence, higher = more signal
[9] = target: Torsin-1A (Homo sapiens) (UniProt O14656); experiment: torsin A mutant lysate binding on microarrays – cell lysate, small-molecule microarray, COS7 lysate, 635/667 nm fluorescence, primary screen (AID 1150); conditions: COS7 hTOR1A mutant lysate, 635 nm fluorescence, higher = more signal;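 further: score pools 667 nm emission and signal to noise measuring lysate protein binding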
[10] = test system: Sonic hedgehog protein (Shh); experiment: Sonic hedgehog microarray binding compounds – biochemical, small-molecule microarray, 635/667 nm fluorescence, primary screen (AID 1151); conditions: 635 nm fluorescence, higher = more signal;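 further: Shh protein binding to compounds spotted on small-molecule microarray slides; score combines spot fluorescence intensity with signal-to-noise across triplicate slides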
[11] = optical density shifts of acrAB sulA E. coli – strain DRC41, OD650, 48 h, E. coli filamentation inducer project, primary screen (AID 1152); conditions: higher = more signal, called active from +8 up or from −8 down;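 further: E. coli MC1000 strain DRC41 lacking acrAB efflux pump and sulA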
[12] = probe aLefty1 binding on compound microarray – biochemical, small-molecule microarray, 635/667 nm fluorescence, primary screen (AID 1153); conditions: higher = more signal;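 further: score merges spot fluorescence with signal-to-noise ratio from the scanned slide images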
[13] = plasmodial surface anion channel blockers, osmotic lysis – cell-based, P. falciparum Indochina, OD700, 1 h, primary screen (AID 1154); conditions: P. falciparum Indochina infected RBC osmotic lysis, higher = more signal, called active from +8 up or from −8 down
[14] = plasmodial surface anion channel blockers, osmotic lysis – cell-based, P. falciparum Indochina, OD700, 2 h, primary screen (AID 1155);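 further: lysis reports solute entry through the parasite surface anion channel PSAC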; conditions: P. falciparum Indochina infected erythrocytes, higher = more signal, called active from +8 up or from −8 down
[15] = changes in parasitized red cell lysis, either direction – P. falciparum Indochina, OD700, 3 h, PSAC antagonist project, primary screen (AID 1156); conditions: P. falciparum-infected erythrocytes, osmotic lysis, higher = more signal, called active from +8 up or from −8 down
[16] = plasmodial surface anion channel blockers, osmotic lysis – cell-based, P. falciparum Indochina, OD700, 18 h, primary screen (AID 1157); conditions: P. falciparum Indochina infected erythrocytes, osmotic lysis OD700, 18 h; higher = more signal, called active from +8 up or from −8 down
[17] = S6 kinase pathway phospho-S6 level changes – cell-based, A549, cytoblot, luminescence, serum-stimulated, primary screen (AID 1158); conditions: 5 h, higher = more signal;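 further: serum-stimulated A549 lung adenocarcinoma cells; signal is phosphorylated S6 detected by cytoblot immunostaining with HRP secondary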
[18] = target: NADPH oxidase 2 (Homo sapiens) (UniProt P04839); experiment: compounds shifting NOX2 Amplex Red fluorescence – cell-based, HEK293-NOX2, PMA-stimulated, NOX inhibitor project, primary screen (AID 1159); conditions: 45 min, higher = more signal, called active from +8 up or from −8 down; further: test concentration not given here
[19] = target: NADPH oxidase 4 (Homo sapiens) (UniProt Q9NPH5); experiment: compounds shifting NOX4 Amplex Red fluorescence – cell-based, HEK293-NOX4, tetracycline-induced, NOX inhibitor project, primary screen (AID 1160); conditions: HEK293-NOX4, Amplex Red H2O2 fluorescence, 45 min; higher = more signal, called active from +8 up or from −8 down
[20] = target: NADPH oxidase 5 (Homo sapiens) (UniProt Q96PH1); experiment: compounds shifting NOX5 Amplex Red fluorescence – cell-based, HEK293-NOX5, NOX inhibitor project, primary screen (AID 1161); conditions: HEK293-NOX5, ionomycin, 45 min, higher = more signal
NADPH oxidase 5 (Homo sapiens), sequence (Q96PH1 whole entry, looked up): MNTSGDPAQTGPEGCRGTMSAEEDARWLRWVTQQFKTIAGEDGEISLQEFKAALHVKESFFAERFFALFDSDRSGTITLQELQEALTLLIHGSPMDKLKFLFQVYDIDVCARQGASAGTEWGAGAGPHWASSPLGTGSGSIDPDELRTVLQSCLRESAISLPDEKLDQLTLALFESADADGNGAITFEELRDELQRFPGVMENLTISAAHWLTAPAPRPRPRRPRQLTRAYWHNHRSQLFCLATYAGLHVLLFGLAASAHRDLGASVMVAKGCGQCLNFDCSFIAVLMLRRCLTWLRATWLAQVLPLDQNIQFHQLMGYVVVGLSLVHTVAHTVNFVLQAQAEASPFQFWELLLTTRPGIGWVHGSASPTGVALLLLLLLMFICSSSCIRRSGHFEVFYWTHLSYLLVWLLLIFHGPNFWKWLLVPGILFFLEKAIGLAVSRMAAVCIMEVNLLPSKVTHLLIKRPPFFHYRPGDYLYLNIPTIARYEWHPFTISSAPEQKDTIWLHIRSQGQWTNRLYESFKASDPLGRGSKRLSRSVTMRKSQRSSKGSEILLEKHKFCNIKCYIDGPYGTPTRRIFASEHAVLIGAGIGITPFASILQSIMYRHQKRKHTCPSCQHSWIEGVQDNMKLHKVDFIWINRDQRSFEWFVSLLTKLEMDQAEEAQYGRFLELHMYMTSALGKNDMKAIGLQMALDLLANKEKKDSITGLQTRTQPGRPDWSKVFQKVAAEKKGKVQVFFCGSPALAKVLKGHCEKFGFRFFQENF

Streptavidin (Streptomyces avidinii), sequence (P22629 whole entry, looked up): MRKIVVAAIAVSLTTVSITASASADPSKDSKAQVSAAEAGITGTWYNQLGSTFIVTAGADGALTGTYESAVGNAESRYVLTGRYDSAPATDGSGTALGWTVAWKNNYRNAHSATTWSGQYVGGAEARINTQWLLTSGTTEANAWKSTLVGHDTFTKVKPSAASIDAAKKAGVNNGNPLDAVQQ
Torsin-1A (Homo sapiens), sequence (O14656 whole entry, looked up): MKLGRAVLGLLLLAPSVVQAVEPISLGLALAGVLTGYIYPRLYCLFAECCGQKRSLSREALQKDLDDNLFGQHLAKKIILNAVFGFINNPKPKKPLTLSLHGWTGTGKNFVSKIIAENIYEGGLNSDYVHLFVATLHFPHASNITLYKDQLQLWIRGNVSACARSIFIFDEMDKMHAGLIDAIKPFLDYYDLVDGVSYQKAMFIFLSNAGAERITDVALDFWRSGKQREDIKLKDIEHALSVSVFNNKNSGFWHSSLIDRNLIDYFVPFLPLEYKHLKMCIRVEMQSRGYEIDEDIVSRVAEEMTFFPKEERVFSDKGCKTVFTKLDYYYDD
NADPH oxidase 4 (Homo sapiens), sequence (Q9NPH5 whole entry, looked up): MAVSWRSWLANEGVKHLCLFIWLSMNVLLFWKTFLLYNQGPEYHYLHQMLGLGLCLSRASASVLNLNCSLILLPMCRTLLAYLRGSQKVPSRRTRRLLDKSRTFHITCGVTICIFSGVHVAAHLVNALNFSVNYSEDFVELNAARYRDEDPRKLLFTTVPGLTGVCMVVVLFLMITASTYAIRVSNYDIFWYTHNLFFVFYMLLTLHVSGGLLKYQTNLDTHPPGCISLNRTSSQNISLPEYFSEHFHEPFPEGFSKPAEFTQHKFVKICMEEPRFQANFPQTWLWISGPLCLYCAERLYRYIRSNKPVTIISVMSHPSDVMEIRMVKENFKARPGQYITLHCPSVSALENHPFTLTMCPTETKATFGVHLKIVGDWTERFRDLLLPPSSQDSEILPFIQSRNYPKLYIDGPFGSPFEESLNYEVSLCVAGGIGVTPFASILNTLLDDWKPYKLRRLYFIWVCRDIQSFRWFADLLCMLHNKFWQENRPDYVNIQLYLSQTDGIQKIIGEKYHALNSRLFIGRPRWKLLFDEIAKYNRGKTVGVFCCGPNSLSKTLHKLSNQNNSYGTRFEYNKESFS
NADPH oxidase 2 (Homo sapiens), sequence (P04839 whole entry, looked up): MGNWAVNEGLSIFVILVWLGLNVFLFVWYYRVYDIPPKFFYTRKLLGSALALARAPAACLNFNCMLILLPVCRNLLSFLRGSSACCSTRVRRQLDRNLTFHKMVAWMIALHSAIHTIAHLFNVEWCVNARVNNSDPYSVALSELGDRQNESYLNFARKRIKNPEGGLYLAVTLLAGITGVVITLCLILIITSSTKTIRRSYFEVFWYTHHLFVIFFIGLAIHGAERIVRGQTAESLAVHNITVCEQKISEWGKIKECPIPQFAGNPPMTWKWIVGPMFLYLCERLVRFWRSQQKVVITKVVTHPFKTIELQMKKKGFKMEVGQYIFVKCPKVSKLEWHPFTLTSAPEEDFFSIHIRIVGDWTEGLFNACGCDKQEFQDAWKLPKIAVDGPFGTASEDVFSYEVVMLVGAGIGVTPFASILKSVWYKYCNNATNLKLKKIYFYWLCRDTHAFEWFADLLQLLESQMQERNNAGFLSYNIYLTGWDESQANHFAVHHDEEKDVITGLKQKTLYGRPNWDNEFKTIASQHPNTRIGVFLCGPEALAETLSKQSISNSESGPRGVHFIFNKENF

| SMILES | composite z-score [1] | z-score [2] | z-score [3] | z-score [4] | z-score [5] | composite z-score [6] | composite z-score [7] | composite z-score [8] | composite z-score [9] | composite z-score [10] | z-score [11] | composite z-score [12] | z-score [13] | z-score [14] | z-score [15] | z-score [16] | z-score [17] | z-score [18] | z-score [19] | z-score [20] |
| --- | --- | --- | --- | --- | --- | --- | --- | --- | --- | --- | --- | --- | --- | --- | --- | --- | --- | --- | --- | --- |
| O=C1O[C@@H](c2ccccc2)[C@@H](c2ccccc2)N2[C@@H](c3ccc(OCCO)cc3)[C@]3(C(=O)Nc4ccc(C#CC5(O)CCCCCC5)cc43)[C@@H](C(=O)O)[C@H]12 | 0.213 | -0.72 (inactive) | -0.448 (inactive) | -0.0246 (inactive) | 0.371 (inactive) | 0.351 | -0.0695 | 0.562 | 0.695 | 0.633 | 1.87 (inactive) | -0.0862 | -1.17 (inactive) | -0.927 (inactive) | -8.35 (active) | -0.76 (inactive) | 0.169 | 2.21 (inactive) | -0.56 (inactive) | 0.314 |
| CN(C)CCCNC(=O)[C@@]1(C)c2ccccc2C(=O)N(Cc2ccc(OC(F)(F)F)cc2)[C@H]1c1ccc(CO)cc1 | -0.13 | -2.14 (inactive) | -1.04 (inactive) | 1.06 (inactive) | -0.175 (inactive) | -1.04 | 0.0778 | -0.924 | 0.332 | 0.447 | -0.796 (inactive) | -0.104 | 1.53 (inactive) | -0.103 (inactive) | 2.79 (inactive) | 0.328 (inactive) | 0.235 | -0.607 (inactive) | -0.303 (inactive) | -1.63 |
| CC[C@@H]1C=C(C(=O)O)[C@H](c2ccc(OC)cc2)N1S(=O)(=O)c1ccc(C)cc1 | 0.0237 | -1.09 (inactive) | 1.01 (inactive) | 0.0798 (inactive) | 0.0935 (inactive) | 0.114 | -0.016 | -0.579 | 0.316 | -0.236 | -1.46 (inactive) | -0.0449 | 0.785 (inactive) | 0.453 (inactive) | -0.51 (inactive) | 0.437 (inactive) | -0.458 | 0.339 (inactive) | -0.517 (inactive) | -0.215 |
| C=C(CCCC)/C(=C/C[C@H](OC(=O)c1ccncc1)c1ccccc1OCCO)c1cc(C(=O)OC)ccc1OC | -0.0692 | -1.78 (inactive) | -0.402 (inactive) | 11.4 (active) | 0.179 (inactive) | 0.396 | 0.0391 | 0.0152 | 0.369 | 1.43 | 0.0839 (inactive) | 0.165 | 23.6 (active) | 6.35 (inactive) | 3.84 (inactive) | 1.44 (inactive) | -0.166 | 0.559 (inactive) | -0.48 (inactive) | -1.67 |
| COc1ccc([Si](C)(C)[C@H]2[C@H](CCO)O[C@@]3(C(=O)N(Cc4cccc(N5C(=O)c6ccccc6Oc6ccccc65)c4)c4ccccc43)[C@@H]2C)cc1 | 0.0511 | -6.96 (inactive) | -0.365 (inactive) | 0.716 (inactive) | -1.1 (inactive) | 0.4 | -0.05 | -0.412 | -0.54 | 0.734 | 0.253 (inactive) | 0.119 | 2.63 (inactive) | 2.78 (inactive) | 0.979 (inactive) | 1.6 (inactive) | 0.87 | -1.93 (inactive) | 2.27 (inactive) | 1.1 |
| NC(=O)NCC#Cc1ccc2c(c1)[C@]1(C(=O)N2)[C@H](c2ccc(OCCO)cc2)N2[C@H](c3ccccc3)[C@H](c3ccccc3)OC(=O)[C@H]2[C@@H]1C(=O)NC[C@H](O)c1ccccc1 | -0.138 | -2.86 (inactive) | 0.0532 (inactive) | -0.671 (inactive) | -0.648 (inactive) | 0.079 | -0.0195 | -0.17 | -0.288 | 0.398 | 2.63 (inactive) | 0.0183 | 1.06 (inactive) | -0.573 (inactive) | -0.88 (inactive) | -1.81 (inactive) | 0.713 | 2 (inactive) | 0.314 (inactive) | 0.742 |
| O=C(NCc1ccccc1)[C@@H]1c2ccccc2C(=O)N(Cc2ccc(OC(F)(F)F)cc2)[C@H]1c1ccc(CO)cc1 | -0.134 | -0.495 (inactive) | 0.0274 (inactive) | 0.208 (inactive) | 0.129 (inactive) | -0.756 | 0.0102 | 0.521 | 0.162 | -0.493 | 0.39 (inactive) | 0.656 | 3.9 (inactive) | 0.566 (inactive) | 1.56 (inactive) | 0.158 (inactive) | 0.503 | -3.06 (inactive) | 0.263 (inactive) | 0.401 |
| COc1ccc([Si](C)(C)[C@H]2[C@H](CC(=O)N3CCC[C@H]3CO)O[C@@]3(C(=O)N(Cc4ccc(N5CCCCC5=O)cc4)c4ccccc43)[C@@H]2C)cc1 | 0.567 | -3.13 (inactive) | -0.53 (inactive) | -0.258 (inactive) | 0.44 (inactive) | -0.0147 | 0.426 | 0.13 | 0.608 | 2.17 | 1.5 (inactive) | 0.44 | 7.73 (inactive) | 1.66 (inactive) | 2.12 (inactive) | 1.02 (inactive) | 0.287 | 1.52 (inactive) | 1.03 (inactive) | 2.69 |
